The structures appear in SMILES notation.

6 compounds from ChEMBL document CHEMBL1961873, “Compounds: GSK PKIS; Assays: Nanosyn kinase panel” (2012) can be followed below.

Test [1] concerns the target Tyrosine-protein kinase Fyn (Homo sapiens) (UniProt P06241). The note with it: at 1 µM.
In test [2] the target is Tyrosine-protein kinase HCK (Homo sapiens) (UniProt P08631). The note with it: at 0.1 µM.
Test [3] has the same target. The note with it: at 1 µM.
For test [4], the target named is Insulin-like growth factor 1 receptor (Homo sapiens) (UniProt P08069). The note with it: at 0.1 µM.
Insulin-like growth factor 1 receptor (Homo sapiens), sequence (P08069 31-736 limits assumed): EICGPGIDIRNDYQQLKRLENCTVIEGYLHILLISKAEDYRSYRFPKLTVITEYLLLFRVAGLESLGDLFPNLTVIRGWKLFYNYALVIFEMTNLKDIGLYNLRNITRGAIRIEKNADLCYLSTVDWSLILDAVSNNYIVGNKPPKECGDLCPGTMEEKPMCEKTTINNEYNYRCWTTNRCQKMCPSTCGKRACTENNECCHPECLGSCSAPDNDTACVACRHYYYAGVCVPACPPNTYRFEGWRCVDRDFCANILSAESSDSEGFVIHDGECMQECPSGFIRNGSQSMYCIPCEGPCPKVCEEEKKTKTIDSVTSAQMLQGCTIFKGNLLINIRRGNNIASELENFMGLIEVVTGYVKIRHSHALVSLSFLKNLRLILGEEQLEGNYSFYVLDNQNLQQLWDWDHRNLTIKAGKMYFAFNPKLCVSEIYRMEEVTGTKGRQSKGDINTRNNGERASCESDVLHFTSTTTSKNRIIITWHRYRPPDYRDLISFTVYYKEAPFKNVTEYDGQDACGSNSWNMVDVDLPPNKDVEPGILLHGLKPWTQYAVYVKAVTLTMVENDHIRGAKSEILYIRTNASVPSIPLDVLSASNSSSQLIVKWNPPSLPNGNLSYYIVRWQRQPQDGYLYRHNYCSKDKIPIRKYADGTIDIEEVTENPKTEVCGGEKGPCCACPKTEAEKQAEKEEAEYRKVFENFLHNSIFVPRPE
Insulin-like growth factor 1 receptor (Homo sapiens), sequence (P08069 741-1367 limits assumed): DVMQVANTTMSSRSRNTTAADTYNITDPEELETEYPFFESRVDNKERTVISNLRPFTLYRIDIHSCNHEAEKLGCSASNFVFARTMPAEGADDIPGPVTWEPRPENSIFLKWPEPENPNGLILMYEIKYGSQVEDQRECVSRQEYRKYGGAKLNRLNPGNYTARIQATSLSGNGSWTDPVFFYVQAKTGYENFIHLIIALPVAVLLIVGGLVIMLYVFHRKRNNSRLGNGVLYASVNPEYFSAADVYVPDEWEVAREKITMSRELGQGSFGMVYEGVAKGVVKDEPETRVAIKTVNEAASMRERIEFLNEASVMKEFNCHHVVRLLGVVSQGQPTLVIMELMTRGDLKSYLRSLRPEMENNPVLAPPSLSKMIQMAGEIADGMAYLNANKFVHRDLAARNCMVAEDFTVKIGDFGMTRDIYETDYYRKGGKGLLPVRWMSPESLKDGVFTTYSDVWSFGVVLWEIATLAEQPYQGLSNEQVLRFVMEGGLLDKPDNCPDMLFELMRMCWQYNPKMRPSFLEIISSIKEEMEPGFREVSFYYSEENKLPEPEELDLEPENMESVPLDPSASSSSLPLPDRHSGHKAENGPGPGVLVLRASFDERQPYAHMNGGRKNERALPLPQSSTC
Test [5] shares this target. The note with it: at 1 µM.
Test [6] deals with Insulin receptor (Homo sapiens) (UniProt P06213). The note with it: at 0.1 µM.
The target is the same in test [7]. The note with it: at 1 µM.
Test [8] deals with Insulin receptor-related protein (Homo sapiens) (UniProt P14616). The note with it: at 0.1 µM.
For test [9] the target is unchanged. The note with it: at 1 µM.
Test [10] concerns the target T1, Tyrosine-protein kinase ITK/TSK (Homo sapiens) (UniProt Q08881).
T1 sequence (whole entry): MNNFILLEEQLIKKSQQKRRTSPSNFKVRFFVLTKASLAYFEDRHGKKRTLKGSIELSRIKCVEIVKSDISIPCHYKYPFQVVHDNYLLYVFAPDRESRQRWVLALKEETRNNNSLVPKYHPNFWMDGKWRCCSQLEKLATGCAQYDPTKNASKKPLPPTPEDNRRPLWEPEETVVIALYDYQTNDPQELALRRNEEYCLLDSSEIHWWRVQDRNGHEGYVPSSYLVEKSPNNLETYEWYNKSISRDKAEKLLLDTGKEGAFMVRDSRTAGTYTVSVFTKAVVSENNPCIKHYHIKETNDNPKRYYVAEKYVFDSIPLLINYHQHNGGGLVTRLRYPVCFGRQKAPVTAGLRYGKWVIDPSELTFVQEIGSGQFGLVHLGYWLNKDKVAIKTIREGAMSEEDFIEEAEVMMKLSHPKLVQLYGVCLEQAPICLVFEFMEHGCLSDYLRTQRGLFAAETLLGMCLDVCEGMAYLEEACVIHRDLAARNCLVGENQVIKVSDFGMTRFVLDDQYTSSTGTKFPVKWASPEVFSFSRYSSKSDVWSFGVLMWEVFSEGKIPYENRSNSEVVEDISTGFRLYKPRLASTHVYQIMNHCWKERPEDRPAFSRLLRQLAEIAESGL
The note with it: at 0.1 µM.

Test [11] concerns the target T1, Tyrosine-protein kinase ITK/TSK (Homo sapiens). The note with it: at 1 µM.
Test [12] addresses Tyrosine-protein kinase JAK1 (Homo sapiens) (UniProt P23458). The note with it: at 0.1 µM.
The target is the same in test [13]. The note with it: at 1 µM.
In test [14] the target is Tyrosine-protein kinase JAK2 (Homo sapiens) (UniProt O60674). The note with it: at 0.1 µM.
Tyrosine-protein kinase JAK2 (Homo sapiens), sequence (O60674 whole entry): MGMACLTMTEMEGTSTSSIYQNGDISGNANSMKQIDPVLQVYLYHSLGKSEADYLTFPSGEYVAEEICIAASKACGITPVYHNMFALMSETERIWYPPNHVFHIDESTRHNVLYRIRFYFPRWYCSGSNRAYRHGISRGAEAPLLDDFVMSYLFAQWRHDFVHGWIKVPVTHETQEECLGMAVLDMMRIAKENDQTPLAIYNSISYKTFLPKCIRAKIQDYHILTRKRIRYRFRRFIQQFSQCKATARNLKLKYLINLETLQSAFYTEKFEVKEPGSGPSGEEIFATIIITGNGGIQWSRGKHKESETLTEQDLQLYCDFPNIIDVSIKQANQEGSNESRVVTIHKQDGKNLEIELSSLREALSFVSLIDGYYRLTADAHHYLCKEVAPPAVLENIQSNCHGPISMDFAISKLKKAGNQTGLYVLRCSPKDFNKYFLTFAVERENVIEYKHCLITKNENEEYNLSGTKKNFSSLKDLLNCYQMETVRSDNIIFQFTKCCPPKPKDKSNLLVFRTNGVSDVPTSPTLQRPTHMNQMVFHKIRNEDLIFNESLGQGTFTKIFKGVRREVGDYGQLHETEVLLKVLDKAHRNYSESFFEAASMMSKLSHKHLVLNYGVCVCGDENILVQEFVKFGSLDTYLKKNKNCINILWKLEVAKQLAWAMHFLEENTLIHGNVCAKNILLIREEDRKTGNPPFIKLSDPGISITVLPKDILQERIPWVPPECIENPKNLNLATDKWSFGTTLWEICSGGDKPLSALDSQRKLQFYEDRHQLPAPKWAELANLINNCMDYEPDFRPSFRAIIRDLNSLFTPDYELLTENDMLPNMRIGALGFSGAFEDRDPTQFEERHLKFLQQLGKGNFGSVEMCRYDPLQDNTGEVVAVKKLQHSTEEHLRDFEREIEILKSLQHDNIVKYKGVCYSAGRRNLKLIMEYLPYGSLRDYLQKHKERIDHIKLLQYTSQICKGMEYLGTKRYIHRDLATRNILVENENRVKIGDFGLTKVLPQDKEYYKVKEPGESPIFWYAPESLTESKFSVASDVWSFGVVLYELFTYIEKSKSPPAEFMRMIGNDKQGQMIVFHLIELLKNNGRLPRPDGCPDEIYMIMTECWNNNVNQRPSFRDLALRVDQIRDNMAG
For test [15] the target is unchanged. The note with it: at 1 µM.
The target in test [16] is T2, Tyrosine-protein kinase JAK3 (Homo sapiens) (UniProt P52333).
T2 sequence (whole entry): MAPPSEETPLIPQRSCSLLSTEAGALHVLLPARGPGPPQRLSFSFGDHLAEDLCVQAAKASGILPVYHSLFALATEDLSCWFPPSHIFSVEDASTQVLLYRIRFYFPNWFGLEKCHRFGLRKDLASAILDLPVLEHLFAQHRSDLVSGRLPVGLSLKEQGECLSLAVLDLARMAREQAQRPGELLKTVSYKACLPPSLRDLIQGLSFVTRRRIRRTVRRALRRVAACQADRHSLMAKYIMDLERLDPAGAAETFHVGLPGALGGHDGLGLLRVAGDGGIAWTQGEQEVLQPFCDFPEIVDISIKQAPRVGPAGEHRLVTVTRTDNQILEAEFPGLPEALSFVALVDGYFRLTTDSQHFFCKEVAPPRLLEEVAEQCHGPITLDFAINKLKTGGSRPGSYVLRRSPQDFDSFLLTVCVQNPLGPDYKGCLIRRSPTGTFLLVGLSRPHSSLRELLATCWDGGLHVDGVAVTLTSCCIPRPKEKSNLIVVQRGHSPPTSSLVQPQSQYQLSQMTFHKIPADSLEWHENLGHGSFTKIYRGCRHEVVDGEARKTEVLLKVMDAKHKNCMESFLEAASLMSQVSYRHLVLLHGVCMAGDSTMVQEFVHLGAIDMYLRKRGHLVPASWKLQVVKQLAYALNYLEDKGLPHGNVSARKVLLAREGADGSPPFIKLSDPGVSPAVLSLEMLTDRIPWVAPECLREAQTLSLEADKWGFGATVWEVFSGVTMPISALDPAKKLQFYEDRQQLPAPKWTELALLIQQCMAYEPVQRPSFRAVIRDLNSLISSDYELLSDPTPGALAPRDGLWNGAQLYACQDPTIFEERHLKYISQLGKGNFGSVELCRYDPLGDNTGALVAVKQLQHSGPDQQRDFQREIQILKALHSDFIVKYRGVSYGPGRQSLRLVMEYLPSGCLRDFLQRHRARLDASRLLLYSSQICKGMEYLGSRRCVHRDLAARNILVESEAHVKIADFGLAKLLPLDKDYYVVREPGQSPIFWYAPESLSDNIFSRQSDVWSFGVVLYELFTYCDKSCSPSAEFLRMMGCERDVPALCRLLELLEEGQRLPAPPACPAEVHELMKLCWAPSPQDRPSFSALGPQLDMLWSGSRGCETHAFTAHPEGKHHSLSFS
The note with it: at 0.1 µM.

Test [17] addresses T2, Tyrosine-protein kinase JAK3 (Homo sapiens). The note with it: at 1 µM.
Test [18] addresses Vascular endothelial growth factor receptor 2 (Homo sapiens) (UniProt P35968). The note with it: at 0.1 µM.
The target is the same in test [19]. The note with it: at 1 µM.
For test [20], the target named is Mast/stem cell growth factor receptor Kit (Homo sapiens) (UniProt P10721). The note with it: at 0.1 µM.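 Also: values are mean inhibition of KIT, from the GSK PKIS dataset.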
Mast/stem cell growth factor receptor Kit (Homo sapiens), sequence (P10721 whole entry): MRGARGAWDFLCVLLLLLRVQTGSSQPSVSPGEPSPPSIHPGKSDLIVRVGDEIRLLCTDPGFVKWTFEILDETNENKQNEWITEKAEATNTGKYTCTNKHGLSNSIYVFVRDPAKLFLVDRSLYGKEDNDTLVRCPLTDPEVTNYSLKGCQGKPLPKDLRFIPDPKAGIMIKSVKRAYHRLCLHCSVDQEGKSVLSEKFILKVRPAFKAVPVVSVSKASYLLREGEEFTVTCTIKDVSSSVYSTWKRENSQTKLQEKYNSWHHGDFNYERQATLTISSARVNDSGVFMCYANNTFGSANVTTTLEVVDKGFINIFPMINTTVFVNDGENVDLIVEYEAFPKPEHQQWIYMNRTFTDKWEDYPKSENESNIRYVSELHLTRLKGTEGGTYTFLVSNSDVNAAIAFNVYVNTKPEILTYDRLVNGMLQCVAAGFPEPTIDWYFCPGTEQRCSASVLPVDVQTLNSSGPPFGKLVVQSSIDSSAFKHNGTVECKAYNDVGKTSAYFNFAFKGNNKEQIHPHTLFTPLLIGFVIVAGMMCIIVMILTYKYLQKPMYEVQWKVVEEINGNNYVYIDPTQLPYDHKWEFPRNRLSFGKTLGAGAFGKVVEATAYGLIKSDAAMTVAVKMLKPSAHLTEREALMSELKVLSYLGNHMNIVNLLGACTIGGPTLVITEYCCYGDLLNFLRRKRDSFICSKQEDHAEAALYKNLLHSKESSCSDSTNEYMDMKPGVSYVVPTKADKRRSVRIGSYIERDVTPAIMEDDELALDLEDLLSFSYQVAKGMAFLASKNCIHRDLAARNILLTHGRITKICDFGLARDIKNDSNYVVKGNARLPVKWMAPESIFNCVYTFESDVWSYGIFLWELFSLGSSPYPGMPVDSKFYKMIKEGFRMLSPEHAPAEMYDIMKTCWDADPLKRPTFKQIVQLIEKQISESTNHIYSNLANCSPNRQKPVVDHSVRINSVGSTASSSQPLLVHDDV

Tyrosine-protein kinase JAK1 (Homo sapiens), sequence (P23458 whole entry): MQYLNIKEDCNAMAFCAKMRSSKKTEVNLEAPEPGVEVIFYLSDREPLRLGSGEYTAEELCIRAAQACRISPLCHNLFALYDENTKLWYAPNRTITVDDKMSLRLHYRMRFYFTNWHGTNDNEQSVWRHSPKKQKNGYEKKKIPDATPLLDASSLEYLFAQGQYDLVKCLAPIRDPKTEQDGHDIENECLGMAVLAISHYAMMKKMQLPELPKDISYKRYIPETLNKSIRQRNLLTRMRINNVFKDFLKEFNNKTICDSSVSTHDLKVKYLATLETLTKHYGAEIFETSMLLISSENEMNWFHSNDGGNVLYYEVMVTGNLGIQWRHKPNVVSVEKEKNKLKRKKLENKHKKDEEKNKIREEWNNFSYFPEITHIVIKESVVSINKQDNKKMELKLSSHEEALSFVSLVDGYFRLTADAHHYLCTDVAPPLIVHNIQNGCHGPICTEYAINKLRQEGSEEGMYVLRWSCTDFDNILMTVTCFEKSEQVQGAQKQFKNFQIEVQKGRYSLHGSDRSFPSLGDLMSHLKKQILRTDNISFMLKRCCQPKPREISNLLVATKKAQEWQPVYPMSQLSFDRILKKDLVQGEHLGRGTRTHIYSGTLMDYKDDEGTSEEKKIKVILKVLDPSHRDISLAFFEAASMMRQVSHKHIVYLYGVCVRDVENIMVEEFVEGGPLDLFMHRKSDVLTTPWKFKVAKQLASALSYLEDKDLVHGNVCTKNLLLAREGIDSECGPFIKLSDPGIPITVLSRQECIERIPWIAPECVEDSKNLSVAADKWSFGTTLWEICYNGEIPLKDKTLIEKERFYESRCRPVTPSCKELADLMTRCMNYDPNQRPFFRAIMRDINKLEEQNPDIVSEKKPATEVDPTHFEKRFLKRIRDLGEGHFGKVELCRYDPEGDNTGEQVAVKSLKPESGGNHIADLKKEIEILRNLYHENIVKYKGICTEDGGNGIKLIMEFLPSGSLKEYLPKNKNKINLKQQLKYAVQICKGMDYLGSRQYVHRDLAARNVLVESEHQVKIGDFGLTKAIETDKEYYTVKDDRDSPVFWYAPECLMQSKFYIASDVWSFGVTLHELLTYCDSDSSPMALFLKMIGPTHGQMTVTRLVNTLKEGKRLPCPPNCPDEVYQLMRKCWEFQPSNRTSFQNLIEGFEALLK

As for `COc1cc2ncn(-c3cc(O[C@H](C)c4ccccc4Cl)c(C(N)=O)s3)c2cc1OC`, the inhibition stood at 8.81% in test [1]; 11.7% in [2]; 51.8% in test [3]; 2.5% in test [4]; 3.13% in [5]; 2.07% in test [6]. The inhibition in [7] was 4.73%; in [8], 1.49%; in test [9], 2.98%; in test [10], 2.64%; in [11] it was 8.66%; in [12], 8.61%. In addition, the inhibition in [13] came to 21.9%; in test [14] it was 1.66%; in [15] it was 6.6%; in test [16] it was 0.32%; in test [17] it was 25.9%; in [18] it was 36.4%. The inhibition amounted to 72.5% in [19] and 7.11% in test [20].

Consider `CC1=C(C(=O)Nc2ccc3[nH]ncc3c2)C(c2ccc3ccccc3c2)CC(=O)N1` (stereo not given), for which the inhibition in test [1] was determined as 1.8%; in [2], 4.76%; in [3], 17.9%; in [4], 4%; in [5] it was 6.6%; in test [6], 4.67%. Besides, the inhibition in test [7] is 4.45%; in [8], 0.94%; in test [9], 1.74%; in [10], 2.6%; in test [11], 14.2%; in test [12], 4.05%. In addition, the inhibition amounted to 29.5% in test [13]; 2.05% in test [14]; 25.8% in [15]; 0.88% in [16]; 30.9% in [17]; 5.3% in test [18]. For the same compound, the inhibition was found to be 12.5% in test [19] and 2.51% in [20].

In the case of `COc1ccc2cc(-c3c(-c4ccncc4)nc(-c4ccc([S+](C)[O-])cc4)n3C)ccc2c1` (stereo not given), the inhibition was 2.67% in [1]; 4.09% in test [2]; 6.94% in test [3]; 1.13% in [4]; 0.1% in test [5]; -0.81% in [6]. Moreover, the inhibition in test [7] stood at 3.26%; in test [8], 1.09%; in test [9] it was 1.11%; in test [10], 1.06%; in test [11], 3.22%; in [12] it was 1.65%. In addition, the inhibition in test [13] is -2.81%; in test [14], 0.86%; in test [15], 2.23%; in [16], -0.93%; in test [17], 0.05%; in test [18], 4.56%. For the same compound, the inhibition in test [19] turned out to be 17.8%; in test [20], 1.88%.

For `O=C1NC(=O)C(c2ccc(Cl)cc2)=C1Nc1ccc(Cl)c(C(=O)O)c1`, the inhibition is 0.57% in [1]; 0.67% in test [2]; 3.62% in test [3]; 0.06% in test [4]; -0.55% in test [5]; 2.24% in [6]. The inhibition in test [7] is 2.54%; in test [8], -0.43%; in test [9] it was -1.7%; in [10], -0.06%; in [11] it was 0.04%; in test [12], -3.25%. For the same compound, the inhibition was -7.51% in [13]; -0.25% in [14]; -0.22% in [15]; 0.01% in test [16]; 2.64% in test [17]; 4.84% in test [18]. Also, the inhibition in test [19] is 9.16%; in test [20], -0.92%.

Consider `O=C1NC(=O)C(N2CCc3ccccc32)=C1c1ccc(Cl)cc1`, for which the inhibition turned out to be 4.67% in test [1]; 8.78% in test [2]; 12.7% in test [3]; 2.02% in test [4]; 2.75% in test [5]; 6.09% in [6]. In addition, the inhibition amounted to 5.24% in test [7]; 2.18% in test [8]; 2.1% in test [9]; 1.5% in [10]; 2.44% in [11]; 1.13% in test [12]. The inhibition in [13] was 0.25%; in [14] it was 1.54%; in test [15], 2.81%; in test [16], -1.28%; in test [17], 1.36%; in test [18] it was 12.4%. The values for the inhibition in test [19] and in test [20] were 14.6% and 6.61%, respectively.

In the case of `Cc1nnc(-c2ccc(C)c(-c3ccc(C(=O)Nc4cccc(C#N)c4)cc3)c2)o1`, the inhibition in test [1] is 3.47%; in test [2], 4.32%; in [3], 5.14%; in test [4], 1.24%; in test [5], 0.79%; in test [6], 4.34%. For the same compound, the inhibition in test [7] was 3.89%; in [8], -0.6%; in test [9], 1.65%; in test [10], 0.98%; in [11] it was 0.58%; in [12] it was 1.77%. Moreover, the inhibition in [13] was 6.74%; in test [14], -0.14%; in test [15] it was -0.34%; in test [16] it was -1.17%; in test [17], 1.29%; in [18] it was 3.3%. The results for the inhibition in test [19] and in [20] were 7.82% and 5.68%, respectively.
